Several values for one entry are separate records, joined by “and”; a condition that tells them apart may be missing. Equal entries are not always repeated. Screen size: about 5,500 compounds; about 2,000 (36%) were called active. Roughly 18% stayed inconclusive and do not appear here. No stated cut-off is given here; in the data, active means normalized growth mostly below about 0.91 (no sharp cut-off); inconclusive means no clear call, values can overlap the other calls; inactive means mostly above about 0.92. This is one part of the list.
Test: chemical genetic growth profiling, strain panel (AID 1159580);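 further: tested at 20 µM; growth read once vehicle control cultures reached saturation at 30 °C; 1 = growth at the plate median or of vehicle wells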
Details: S. cerevisiae deletion strains, growth OD

Measured: normalized growth

COc1ccccc1OCC(O)CO (stereo not drawn)
inactive: locus YAL021C, strain ccr4, stronger effect = lower value 1.02 | locus YAL026C, strain drs2, stronger effect = lower value 1.02 | locus YAL030W, strain snc1, stronger effect = lower value 1.02 | locus YBL061C, strain skt5, stronger effect = lower value 1.02 | locus YBR009C, strain hhf1, stronger effect = lower value 1.02 | locus YBR021W, strain FUR4, stronger effect = lower value 1.02 | locus YBR023C, strain chs3, stronger effect = lower value 1.02 | locus YBR171W, strain sec66, stronger effect = lower value 1.04 | locus YBR229C, strain ROT2, stronger effect = lower value 1 | locus YBR231C, strain swc5, stronger effect = lower value 1.02 | locus YBR279W, strain paf1, stronger effect = lower value 1.03 | locus YCL011C, strain gbp2, stronger effect = lower value 1.02 | locus YCL016C, strain dcc1, stronger effect = lower value 1.02 | locus YCL029C, strain bik1, stronger effect = lower value 0.972 | locus YCL061C, strain MRC1, stronger effect = lower value 1.03 | locus YCL069W, strain vba3, stronger effect = lower value 1.01 | locus YCR088W, strain abp1, stronger effect = lower value 1.02 | locus YDL005C, strain med2, stronger effect = lower value 1.04 | locus YDL035C, strain GPR1, stronger effect = lower value 1.02 | locus YDL040C, strain nat1, stronger effect = lower value 1.02 | locus YDL074C, strain BRE1, stronger effect = lower value 1 | locus YDL101C, strain DUN1, stronger effect = lower value 1.01 | locus YDL134C, strain PPH21, stronger effect = lower value 0.997 | locus YDL185W, strain tfp1, stronger effect = lower value 1 | locus YDL192W, strain arf1, stronger effect = lower value 1 | locus YDR001C, strain nth1, stronger effect = lower value 1.02 | locus YDR069C, strain doa4, stronger effect = lower value 1.02 | locus YDR101C, strain arx1, stronger effect = lower value 0.972 | locus YDR137W, strain rgp1, stronger effect = lower value 1.03 | locus YDR159W, strain sac3, stronger effect = lower value 1.02 | locus YDR162C, strain NBP2, stronger effect = lower value 1.01 | locus YDR195W, strain ref2 1.02 | locus YDR297W, strain sur2, stronger effect = lower value 1.02 | locus YDR318W, strain mcm21, stronger effect = lower value 1.02 | locus YDR334W, strain swr1, stronger effect = lower value 1.03 | locus YDR335W, strain msn5, stronger effect = lower value 1.03 | locus YDR388W, stronger effect = lower value 0.99 | locus YDR392W, strain spt3, stronger effect = lower value 0.987 | locus YDR502C, strain sam2, stronger effect = lower value 1.02 | locus YEL003W, strain gim4, stronger effect = lower value 1.01 | locus YEL037C, strain rad23, stronger effect = lower value 1.02 | locus YEL061C, strain CIN8 (second series), stronger effect = lower value 1.02 | locus YEL061C, strain CIN8, stronger effect = lower value 1.03 | locus YER015W, strain faa2, stronger effect = lower value 1.02 | locus YER016W, strain bim1, stronger effect = lower value 1.04 | locus YER110C, stronger effect = lower value 0.988 | locus YER111C, strain swi4, stronger effect = lower value 1.02 | locus YER155C, strain BEM2 (second series), stronger effect = lower value 1.02 | locus YER155C, strain BEM2, stronger effect = lower value 1.01 | locus YER167W, strain BCK2, stronger effect = lower value 1 | locus YFR010W, strain ubp6, stronger effect = lower value 1.02 | locus YGL078C, strain dbp3, stronger effect = lower value 1.02 | locus YGL086W, strain mad1, stronger effect = lower value 1 | locus YGL167C, strain pmr1, stronger effect = lower value 1.02 | locus YGL173C, strain kem1, stronger effect = lower value 1.02 | locus YGL227W, strain vid30, stronger effect = lower value 1.03 | locus YGL240W, strain doc1, stronger effect = lower value 1.03 | locus YGL248W, strain PDE1, stronger effect = lower value 1.01 | locus YGL253W, strain hxk2, stronger effect = lower value 1.01 | locus YGR078C, strain PAC10, stronger effect = lower value 1.01 | locus YGR135W, strain pre9, stronger effect = lower value 1.04 | locus YGR252W, strain gcn5, stronger effect = lower value 1.22 | locus YHR013C, strain ard1, stronger effect = lower value 1.04 | locus YHR027C, strain rpn1, stronger effect = lower value 1.01 | locus YHR030C, strain SLT2, stronger effect = lower value 1 and 0.993 | locus YHR079C, strain IRE1 (second series), stronger effect = lower value 0.988 | locus YHR079C, strain IRE1, stronger effect = lower value 0.965 | locus YHR094C, strain hxt1, stronger effect = lower value 0.978 | locus YHR129C, strain ARP1, stronger effect = lower value 0.964 | locus YHR142W, strain chs7, stronger effect = lower value 1.03 | locus YHR200W, strain rpn10, stronger effect = lower value 1.01 | locus YIL066C, strain RNR3, stronger effect = lower value 1 | locus YIL073C, strain SPO22, stronger effect = lower value 1.05 | locus YIL125W, strain kgd1, stronger effect = lower value 1.01 | locus YIR030C, strain dcg1, stronger effect = lower value 0.99 | locus YJL092W, strain hpr5, stronger effect = lower value 1.03 | locus YJL095W, strain BCK1 (second series), stronger effect = lower value 1.02 | locus YJL095W, strain BCK1, stronger effect = lower value 1.03 and 0.964 | locus YJL115W, strain asf1, stronger effect = lower value 1.02 | locus YJL129C, strain trk1, stronger effect = lower value 1.04 | locus YJL134W, strain LCB3, stronger effect = lower value 1 | locus YJL154C, strain vps35, stronger effect = lower value 1.01 | locus YJL164C, strain tpk1, stronger effect = lower value 1.02 | locus YJL166W, strain qcr8, stronger effect = lower value 1.03 | locus YJL168C, strain set2, stronger effect = lower value 0.986 | locus YJL187C, strain SWE1 (second series), stronger effect = lower value 1.01 | locus YJL187C, strain SWE1, stronger effect = lower value 1.05 | locus YJR043C, strain POL32, stronger effect = lower value 1.01 | locus YJR066W, strain TOR1, stronger effect = lower value 0.924 | locus YKL009W, strain mrt4, stronger effect = lower value 1.01 | locus YKL068W, stronger effect = lower value 1.01 | locus YKL085W, strain MDH1 (second series), stronger effect = lower value 0.999 | locus YKL085W, strain MDH1, stronger effect = lower value 0.999 | locus YKL160W, strain elf1, stronger effect = lower value 1.02 | locus YKR001C, strain vps1, stronger effect = lower value 0.998 | locus YKR026C, strain gcn3, stronger effect = lower value 1.02 | locus YKR091W, strain srl3, stronger effect = lower value 1.02 | locus YLL001W, strain dnm1, stronger effect = lower value 1.02 | locus YLL026W, stronger effect = lower value 1.02 | locus YLL041C, strain sdh2, stronger effect = lower value 1.01 | locus YLR027C, strain aat2, stronger effect = lower value 1.01 | locus YLR039C, strain RIC1, stronger effect = lower value 1.02 | locus YLR058C, strain SHM2, stronger effect = lower value 1.01 | locus YLR102C, strain apc9, stronger effect = lower value 0.982 | locus YLR113W, strain HOG1, stronger effect = lower value 0.999 | locus YLR221C, strain rsa3, stronger effect = lower value 1.01 | locus YLR258W, strain gsy2, stronger effect = lower value 1.01 | locus YLR262C, strain YPT6 (second series), stronger effect = lower value 1.02 | locus YLR262C, strain YPT6, stronger effect = lower value 1.04 | locus YLR268W, strain sec22, stronger effect = lower value 1.01 | locus YLR320W, strain mms22, stronger effect = lower value 1.03 | locus YLR330W, strain CHS5, stronger effect = lower value 1.02 | locus YLR342W, strain FKS1 (second series), stronger effect = lower value 1.01 | locus YLR342W, strain FKS1, stronger effect = lower value 1.02 | locus YLR357W, strain rsc2, stronger effect = lower value 1.03 | locus YLR370C, strain arc18, stronger effect = lower value 1.02 | locus YLR371W, strain rom2, stronger effect = lower value 0.965 | locus YLR384C, strain iki3, stronger effect = lower value 1.02 | locus YLR418C, strain cdc73, stronger effect = lower value 1.06 | locus YML016C, strain PPZ1, stronger effect = lower value 1 | locus YML032C, strain rad52, stronger effect = lower value 1.01 | locus YML120C, strain ndi1, stronger effect = lower value 1.02 | locus YML124C, strain tub3, stronger effect = lower value 0.996 | locus YMR058W, strain fet3, stronger effect = lower value 1.02 | locus YMR078C, strain ctf18, stronger effect = lower value 0.99 | locus YMR125W, strain sto1, stronger effect = lower value 1.06 | locus YMR129W, stronger effect = lower value 1.02 | locus YMR205C, strain PFK2, stronger effect = lower value 1.02 | locus YMR223W, strain ubp8, stronger effect = lower value 1.03 | locus YMR231W, strain pep5, stronger effect = lower value 1.02 | locus YMR307W, strain GAS1, stronger effect = lower value 1.05 | locus YNL067W, strain RPL9B, stronger effect = lower value 1.02 | locus YNL071W, strain lat1, stronger effect = lower value 1.02 | locus YNL153C, strain GIM3, stronger effect = lower value 1.01 | locus YNL183C, strain NPR1, stronger effect = lower value 0.956 | locus YNL209W, strain ssb2, stronger effect = lower value 1.02 | locus YNL233W, strain BNI4, stronger effect = lower value 1.01 | locus YNL248C, strain rpa49, stronger effect = lower value 1.04 | locus YNL250W, strain rad50, stronger effect = lower value 1.02 | locus YNL271C, strain bni1, stronger effect = lower value 1.01 | locus YNL298W, strain CLA4, stronger effect = lower value 1.01 | locus YNL307C, strain MCK1, stronger effect = lower value 0.99 | locus YNL322C, strain KRE1 (second series), stronger effect = lower value 1.04 | locus YNL322C, strain KRE1, stronger effect = lower value 1.01 | locus YNR049C, strain mso1, stronger effect = lower value 1.02 | locus YNR052C, strain pop2, stronger effect = lower value 0.998 | locus YOL012C, strain htz1 0.827 | locus YOL147C, strain pex11, stronger effect = lower value 0.995 | locus YOR001W, strain rrp6, stronger effect = lower value 0.995 | locus YOR061W, strain CKA2, stronger effect = lower value 1.01 | locus YOR069W, strain VPS5, stronger effect = lower value 1.01 | locus YOR070C, strain gyp1, stronger effect = lower value 1.02 | locus YOR080W, strain dia2, stronger effect = lower value 1.04 | locus YOR083W, strain WHI5, stronger effect = lower value 1.02 | locus YOR106W, strain vam3, stronger effect = lower value 1.02 | locus YOR136W, strain idh2, stronger effect = lower value 0.994 | locus YOR144C, strain elg1, stronger effect = lower value 0.993 | locus YOR184W, strain ser1, stronger effect = lower value 1 | locus YOR231W, strain MKK1, stronger effect = lower value 0.991 | locus YOR265W, strain rbl2, stronger effect = lower value 1.02 | locus YOR270C, strain vph1, stronger effect = lower value 1.05 | locus YOR290C, strain snf2, stronger effect = lower value 0.99 | locus YOR316C, strain cot1, stronger effect = lower value 0.986 | locus YPL051W, strain arl3, stronger effect = lower value 1.01 | locus YPL078C, strain atp4, stronger effect = lower value 1.02 | locus YPL106C, strain sse1, stronger effect = lower value 1.01 | locus YPL240C, strain hsp82, stronger effect = lower value 1.02 | locus YPL256C, strain CLN2, stronger effect = lower value 0.977 | locus YPR119W, strain clb2, stronger effect = lower value 0.992 | locus YPR141C, strain kar3, stronger effect = lower value 0.996 | locus YPR163C, strain tif3, stronger effect = lower value 1.01 | locus YPR167C, strain met16, stronger effect = lower value 0.999 | strain wtn01, stronger effect = lower value 1.05

Reference: PubChem BioAssay AID1159580 (chemical genetic matrix, 2015)
